Source: PubChem
A1 inhib = A1 inhibition; 21,000 compounds, 0.51% hits; caspase activation, % (test concentration not listed); MEF A1-2A-BIM cells, caspase-Glo luminescence, 3 h; percent of clofoctol signal, DMSO as zero;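 active means most replicate scores above 10, or exactly half above 10 with mean activity above 10; inconclusive means mean activity below 10 while half the replicates exceed 10; inactive means most replicate scores below 10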;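 further: effector caspase 3 and 7 activity cleaving a DEVD luciferin substrate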
BJeLR viab HTS = compounds reducing viability of BJeLR cells; BJeLR fibroblasts viability, CellTiterGlo ATP luminescence, 48 h; HRASV12, hTERT and SV40 LT/ST transformed; viability loss activity score, % (test concentration not listed); 30,000 compounds, 0.64% hits; AID 2275; in the data active means viability loss activity score above about 50%; inconclusive means no clear call, values can overlap the other calls; inactive means below about 35%;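 further: higher score means fewer live cells and less ATP luminescence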
* = called active by the depositor; u = inconclusive; x = not tested or not shown. Only some compounds are listed: those with a hit (about 0.86% of all), similar ones and a draw of the others.

SMILES	A1 inhib	BJeLR viab HTS
Cc1cc(/C=C2/C(=N)N3C=CSC3=NC2=O)c(C)n1-c1ccccc1	-7.3	8.9
Cc1cc(C)cc(NC(=O)CN2C(=O)CCc3ccccc32)c1	10.9*	0.3
O=C1c2ccccc2-[n+]2ccc3c([nH]c4ccccc43)c21	-1.3	130.1*
C[C@@H]1O[C@@H](O[C@H]2[C@H](O)[C@@H](O)[C@H](OC[C@H]3O[C@@H](OC(=O)[C@]45CCC(C)(C)CC4C4=CCC6[C@@]7(C)CC[C@H](O)C(C)(C)C7CC[C@@]6(C)[C@]4(C)CC5)[C@H](O)[C@@H](O)[C@@H]3O)O[C@@H]2CO)[C@H](O)[C@H](O)[C@H]1O (stereo partly specified)	0.7	125.5*
CN1C(=O)[C@@]2(Cc3ccccc3)SSS[C@]1(CO)C(=O)N2C	31.1*	87.1*
O=S(=O)(c1ccc(-c2csc(Nc3ccc(Br)cc3)n2)cc1)N1CCCCC1	14.7*	9.2
Cc1c(C(=O)N2CCC(C)CC2)sc2nc(-c3ccc(F)cc3)cn12	x	5.7
COc1ccc2[nH]c3c(=O)n(Cc4ccc(C(=O)NCCc5ccc(C)cc5)cc4)c(=S)[nH]c3c2c1	111.9*	3.9
N#CCSc1nc2c(sc3ccccc32)c(=O)n1C1CCCCC1	-0.2	-5.9
COc1cc(-c2nc(Nc3ccc(C)c(F)c3)c3ccccc3n2)cc(OC)c1OC	0.7	22.5
COc1ccc(/C=c2/[nH]/c(=C\C(=O)c3ccccc3)c(=O)[nH]c2=O)cc1OC	7.5	4.4
O=C(/C=C/Sc1ccccn1)c1ccccc1	2.2	76.0*
CCC(C)C(=O)NCCc1ccccc1 (stereo unspecified)	0.2	2.7
N#CC(C(=O)c1cccc(C(F)(F)F)c1)=C1SCCCCS1	0.2	-8.6
CC1OC(OC2C(CO)OC(OC(=O)[C@]34CCC(C)(C)CC3C3=CCC5[C@@]6(C)CC[C@H](OC7OC(C)C(OC8OCC(O)(COC9OCC(O)C(OC%10OCC(OC%11OCC(O)(CO)C%11O)C(O)C%10O)C9O)C8O)C(O)C7O)C(C)(C)C6CC[C@@]5(C)[C@]3(C)CC4)C(O)C2O)C(O)C(O)C1O (stereo partly specified)	12.4*	4.3
CC(C)C(=O)N1N=C(c2ccc(NS(C)(=O)=O)cc2)CC1c1ccccc1 (stereo unspecified)	x	-14.1
Nc1nc(Cl)nc2c1ncn2C1OC(CO)[C@H](O)[C@H]1F (stereo partly specified)	1.2	53.6*
FC(F)(F)c1ccnc(=S)[nH]1	x	-4.0
CCCNC(=O)c1cc2c(s1)CS(=O)(=O)C2	0.7	0.1
CCC(C)[C@H]1C(=O)O[C@H](C(C)C)C(=O)N(C)[C@@H](C(C)C)C(=O)O[C@H](C(C)C)C(=O)N(C)[C@@H](C(C)C)C(=O)O[C@H](CC(C)C)C(=O)N1C (stereo partly specified)	44.9*	79.2*
Oc1c(C(c2ccncc2)N2CCCC2)ccc2cccnc12 (stereo unspecified)	4.8	31.5
O=C1C=CC(=O)N1c1ccccc1	-4.7	126.9*
CCC(Sc1nc2cc3c(cc2c(=O)n1Cc1ccco1)OCO3)C(=O)NCc1ccc(C)cc1 (stereo unspecified)	14.6*	6.2
O=C(NC1CCCC1)c1nnc(Cc2ccc(Cl)cc2)o1	x	-6.2
COC(=O)Cn1c(=O)c2c(nc3n2CCN3c2ccccc2)n(C)c1=O	36.5*	-3.2
SMILES	A1 inhib	BJeLR viab HTS
CCOC(=O)C1C(=O)C=C(c2cccc(OC)c2)CC1c1ccc(CC)cc1 (stereo unspecified)	x	3.1
Cc1cc(C)c(C#N)c(SCc2ccccc2)n1	0.3	-9.9
O=S(=O)(c1ccc(C2CCCCC2)cc1)N1CCn2c(nc3ccccc32)C1	x	0.1
CC1OC(O[C@H]2CC[C@@]3(C)C(CC[C@]4(C)C3CC=C3C5CC(C)(C)CC[C@]5(C(=O)OC5OC(CO)C(OC6OC(CO)C(O)C(O)C6O)C(O)C5O)CC[C@]34C)C2(C)C)C(O)C(O)C1OC1OCC(O)(COC2OCC(O)C(OC3OCC(OC4OCC(O)(CO)C4O)C(O)C3O)C2O)C1O (stereo partly specified)	-0.2	-5.0
C=CCc1ccc(O[C@@H]2O[C@H](CO[C@@H]3O[C@@H](C)[C@H](O)[C@@H](O)[C@H]3O)[C@@H](O)[C@H](O)[C@H]2O)c(O)c1	0.9	0.9
O=C(CCn1c(SCc2ccc(F)cc2)nc2c(sc3ccccc32)c1=O)NCC1CCCO1 (stereo unspecified)	x	-1.7
CCn1c(C(=O)O)c(CNC2CCC(C)CC2)c2ccccc21 (stereo unspecified)	x	4.3
Cn1c2ccccc2c2c3c(c4c5ccccc5n(CCC#N)c4c21)CNC3=O	28.0*	21.0
CCC1CCCCN1C(=O)CSc1nc2c(c(=O)n1Cc1ccccc1)SC(C)C2 (stereo unspecified)	x	5.7
C=CCc1ccc(O[C@@H]2O[C@H](CO)[C@@H](O)[C@H](O)[C@H]2O)c(O[C@@H]2O[C@H](CO)[C@@H](O)[C@H](O)[C@H]2O)c1	-0.4	70.0*
C[C@H](CO)N1C[C@H](C)[C@H](CN(C)Cc2ccc(C(=O)Nc3ccccc3N)cc2)Oc2ccc(N(C)C)cc2C1=O	x	15.2
CC(=O)OCC(=O)c1ccc2c(c1)CCN2C(C)=O	x	15.5
COc1cc2ncnc(Nc3cccc(Br)c3)c2cc1OC	3.4	2.4
CC1CCCCN1C(=O)Cn1c(=O)n(C2CCCC2)c(=O)c2ccccc21 (stereo unspecified)	x	9.2
CCCCc1ccc2nc(NC(=O)OC)[nH]c2c1	-2.5	66.5*
CCN1CNC(=S)N(c2ccccc2)C1	0.3	3.9
O=C(NCC1CCCO1)c1ccc2c(c1)sc1nc(-c3ccccc3)cn12 (stereo unspecified)	-1.1	1.0
CC(C)C[C@@H](/C=C/S(C)(=O)=O)NC(=O)[C@H](CC(C)C)NC(=O)[C@H](CC(C)C)NC(=O)OCc1ccccc1	-2.2	116.3*
COc1cccc2c1C(=O)c1c(O)c3c(c(O)c1C2=O)C[C@@](O)(C(=O)CO)C[C@@H]3O[C@H]1C[C@H](N)[C@H](O)[C@H](C)O1	16.4*	108.7*
CC1(C)CC[C@@]2(C(=O)O[C@@H]3O[C@H](CO)[C@@H](O)[C@H](O)[C@H]3O)C(C1)C1=CCC3[C@@]4(C)CC[C@@H](O[C@@H]5O[C@H](C(=O)O)[C@@H](O[C@@H]6OC[C@@H](O)[C@H](O)[C@H]6O)[C@H](O)[C@H]5O)C(C)(C)C4CC[C@@]3(C)[C@]1(C)C[C@H]2O (stereo partly specified)	0.1	-0.1
COc1cccc2c1C(=O)c1ccc3c(c1C2=O)C(=O)CC(C)(O)C3 (stereo unspecified)	-1.1	0.0
CC(C)=CCc1c(O)cc(O)c2c1O[C@H](c1ccccc1)CC2=O	22.6*	1.8
COc1cc2c(cc1OC)C(COc1ccc(F)cc1)N(C(=S)Nc1cccc(C)c1C)CC2 (stereo unspecified)	x	1.8
CC(C)C[C@@H](NC(=O)OCC1c2ccccc2-c2ccccc21)C(=O)O	0.0	5.9
C=C1C(=O)O[C@H]2C1C[C@@H](OC(C)=O)[C@@]1(C)[C@@H](OC(C)=O)C[C@@H](OC(C)=O)C(=C)[C@H]21 (stereo partly specified)	-0.7	28.2
SMILES	A1 inhib	BJeLR viab HTS
Cc1cc(NC(=O)c2ccc3c(c2)NC(=O)c2ccccc2S3)ccc1Br	15.3*	16.6
CCc1ccc(N=Cc2c(O)[nH]c(=S)[nH]c2=O)cc1	-1.0	-6.5
COc1ccc(-c2cc(C(=O)N3CCN(C)CC3)no2)cc1	x	0.6
COc1ccc2[nH]c3c(=O)n(CC(=O)N4CCN(c5ccc(F)cc5)CC4)c(=S)[nH]c3c2c1	4.3	-1.9
CC(CCc1ccccc1)NC(=O)c1ccc(CS(=O)(=O)c2ccc(Br)cc2)o1 (stereo unspecified)	x	0.2
C=CCn1c(Cc2c[nH]c3ccccc23)nnc1SCC(=O)Nc1ccc(OC)cc1	x	3.4
Cc1ccnc(Nc2nc3ccccc3o2)n1	x	49.8*
Cc1ccc(-c2nn(-c3cccc(F)c3)c3c2cnc2cc(F)c(F)cc23)cc1	x	-4.5
CC(C)N1CN=C(Nc2nc3ccccc3o2)NC1	-0.7	0.3
COc1cc2ncnc(Nc3cccc(O)c3)c2cc1OC	11.7*	-4.2
